The full list was thinned out, with hits kept by preference.
ROS inducer: raises reactive oxygen species in U2OS cancer cells; U2OS ROS induction, H2DCF-DA fluorescence; ROS induction (% of piperlongumine), % at 10 µM; actives 2% (n = 46,000); AID 624156; in the data active means ROS induction above about 79%, passing the limit was not always enough
Hits are given with their value; . = inactive.

SMILES	ROS inducer
CC(C)C(C(=O)Nc1ccc(S(=O)(=O)Nc2ncccn2)cc1)N1C(=O)c2ccccc2C1=O (stereo not given)	.
COc1cccc(CNC(=O)c2cnn3c(C)c(Cc4c(C)cc(C)cc4C)c(C)nc23)c1	142
CCc1cccc(C)c1NC(=O)C1COc2ccccc2O1 (stereo not given)	.
Cc1ccccc1NS(=O)(=O)c1ccc2[nH]cc(C(=O)N3CCc4ccccc43)c(=O)c2c1	.
O=C1O[C@H](c2ccccc2)[C@H](c2ccccc2)N2[C@H]1[C@@H](C(=O)N1CCCCCCC1)[C@]1(C(=O)Nc3ccccc31)[C@H]2c1ccccc1OCCO	.
C[C@@H]1CCCCO[C@@H](CN(C)C(=O)Nc2ccc(C(F)(F)F)cc2)[C@@H](C)CN([C@H](C)CO)C(=O)c2cc(NS(=O)(=O)c3ccc(F)cc3)ccc2O1	82
CC1CCN(c2nnc(NC(=O)c3cc(-c4ccc(Br)cc4)on3)s2)CC1	.
C[C@@H]1CN([C@@H](C)CO)C(=O)c2cccc(NC(=O)Nc3ccccc3)c2O[C@H]1CN(C)S(C)(=O)=O	91.5
CC(C)(C)c1cc(C(=O)Nc2ccc(Cl)cc2)n(Cc2ccccc2)n1	.
Cn1ncc2c1ncn1nc(Cc3ccccc3)nc21	.
Oc1ccccc1C1=NNC(O)(C(F)(F)F)C1 (stereo not given)	.
C[C@@H]1CN([C@H](C)CO)C(=O)Cc2cc(NS(=O)(=O)c3cccs3)ccc2O[C@H]1CN(C)S(C)(=O)=O	.
CN(CCC#N)C(=O)c1cc2c(s1)-c1ccccc1S(=O)(=O)C2	.
CCc1ccc(NC(=O)Cn2cnc3c(cnn3-c3ccccc3)c2=O)cc1	.
S=C(NCC1COc2ccccc2O1)NC1CCCCC1 (stereo not given)	.
O=C(N/N=C/c1c(F)c(F)c(F)c(F)c1F)c1ccccn1	117
C[C@@H]1CCCCO[C@@H](CN(C)C(=O)Nc2ccc(F)cc2)[C@@H](C)CN([C@H](C)CO)C(=O)c2cc(NC(=O)CCC(F)(F)F)ccc2O1	140
CC(C)n1nnc2c(=O)oc3ccccc3c21	79
Cc1cc(NS(=O)(=O)c2ccc(F)c(Cl)c2)no1	.
Cc1ccc(S(=O)(=O)NCCC(=O)N2CCOCCOCCOCC2)cc1	.
O=C(CCCn1sc2ccccc2c1=O)NCc1cccs1	.
Cc1ccccc1NC1SC(=O)N(Cc2ccccc2)C1=O (stereo not given)	.
C[C@H](CO)N1C[C@H](C)[C@H](CN(C)Cc2ccc(-c3ccccc3)cc2)Oc2ccc(NC(=O)Cc3cn(C)c4ccccc34)cc2CC1=O	.
C[C@@H]1CN([C@H](C)CO)C(=O)c2cc(NS(C)(=O)=O)ccc2O[C@@H]1CN(C)S(=O)(=O)c1ccccc1	102
C[C@@H]1CN([C@H](C)CO)C(=O)Cc2cc(N(C)C)ccc2O[C@@H]1CN(C)Cc1ccc(Oc2ccccc2)cc1	.
SMILES	ROS inducer
COC(CNC(=O)c1oc2ccc3c(c2c1C)C=CC(C)(C)O3)OC	.
COC(=O)C(CC#Cc1ccc2c(c1)[C@]1(C(=O)N2)[C@H](c2ccccc2OCCO)N2[C@H](c3ccccc3)[C@H](c3ccccc3)OC(=O)[C@H]2[C@@H]1C(=O)N1CCN(c2ncccn2)CC1)C(=O)OC	99
CC1CCCCN1S(=O)(=O)c1ccc(C(=O)Nc2cccc(-c3nc4ccccc4[nH]3)c2)cc1 (stereo not given)	204
C[C@H](CO)N1C[C@H](C)[C@H](CN(C)C(=O)Nc2ccc3c(c2)OCO3)Oc2c(NC(=O)Nc3ccc(C(F)(F)F)cc3)cccc2C1=O	.
CCOC(=O)c1cnc(N2CCOCC2)nc1N	.
Cc1ccc(C(C)C)c(OCC(=O)Nc2cc(-c3nc4ncccc4o3)ccc2Cl)c1	.
C[C@@H]1CCCCO[C@H](CN(C)C(=O)c2ccncc2)[C@@H](C)CN([C@H](C)CO)C(=O)c2cc(NS(=O)(=O)c3ccc(F)cc3)ccc2O1	.
CN(C(=O)c1c[nH]c2ccc(S(=O)(=O)N3CCC4(CC3)OCCO4)cc2c1=O)C1CCCCC1	.
COC(=O)c1ccccc1NC(=O)COc1ccc(C)c(C)c1	.
CCOC(=O)c1c(/N=C/C2C(=O)c3ccccc3C2=O)sc(C)c1C	.
C[C@H]1CN([C@@H](C)CO)C(=O)Cc2cc(N(C)C)ccc2O[C@H]1CN(C)Cc1ccc(Oc2ccccc2)cc1	.
COc1ccc(OC(=O)c2csc(COc3ccc4nonc4c3)n2)cc1	.
C[C@@H]1CN([C@H](C)CO)C(=O)Cc2cc(NS(=O)(=O)c3ccc(F)cc3)ccc2O[C@H]1CN(C)Cc1ccc2c(c1)OCO2	129
Cc1ccc(S(=O)(=O)Nc2ccc3c(c2)CC(=O)N([C@H](C)CO)C[C@@H](C)[C@H](CN(C)C(=O)Nc2ccc4c(c2)OCO4)O3)cc1	.
COC(=O)CSc1nnc(-c2ccccc2)o1	.
O=C(COc1ccc(Cl)cc1)NCCC12CC3CC(CC(C3)C1)C2	.
C[C@H](CO)N1C[C@H](C)[C@H](CN(C)Cc2ccc3c(c2)OCO3)Oc2ccc(NS(=O)(=O)c3ccc(F)cc3)cc2CC1=O	.
C=CCN1C(=O)[C@]2(O[C@H](CCn3cc([C@H](O)c4ccccc4)nn3)[C@@H]([Si](C)(C)c3ccc(OC)cc3)[C@@H]2C)c2ccccc21	.
CC(=O)Oc1ccc(-c2coc3cc(OC(C)=O)cc(OC(C)=O)c3c2=O)cc1	.
Cc1noc(C)c1S(=O)(=O)Nc1cccc2c1O[C@@H](CN(C)Cc1ccc(-c3ccccc3)cc1)[C@@H](C)CN([C@@H](C)CO)C2=O	.
COc1cccc(NC(=O)N(C)C[C@@H]2OCc3cn(nn3)CCCC(=O)N([C@H](C)CO)C[C@H]2C)c1	108
COCCOC(=O)N1C(=O)[C@@]2(c3ccccc31)[C@H](C(=O)N1CCN(c3ncccn3)CC1)[C@H]1C(=O)O[C@H](c3ccccc3)[C@H](c3ccccc3)N1[C@@H]2c1ccccc1OCCO	122
COc1ccccc1CN(C)C[C@H]1OCc2cnnn2CCCC(=O)N([C@@H](C)CO)C[C@H]1C	.
C=C1C(=O)OC2CC3(C)CCC=C(CO)C3CC12 (stereo not given)	.
COC(=O)CNC(c1ccccc1)c1cc(Br)ccc1N=Cc1ccccc1O (stereo not given)	.
SMILES	ROS inducer
O=C(/C=C/c1ccccc1)Nc1ccc(Br)cc1	.
C[C@@H]1CCCCO[C@H](CN(C)Cc2ccc(C(F)(F)F)cc2)[C@@H](C)CN([C@H](C)CO)C(=O)c2cc(NC(=O)CCC(F)(F)F)ccc2O1	.
C[C@@H]1CN([C@H](C)CO)C(=O)Cc2cc(NS(=O)(=O)c3ccccc3)ccc2O[C@H]1CN(C)C(=O)Nc1cccc2ccccc12	98
COc1ccc(/C=C/C(=O)CC(=O)/C=C/c2cccc(O)c2OC)cc1O	98
C[C@H](CO)N1C[C@H](C)[C@H](CN(C)Cc2ccc(Oc3ccccc3)cc2)Oc2c(NS(=O)(=O)c3ccc(F)cc3)cccc2C1=O	.
Cc1cc(C)c(NC(=O)c2cc(S(=O)(=O)N3CCc4ccccc43)ccc2F)c(C)c1	.
CC1(C)CC(=O)C2=C(C1)N(CCc1ccccc1)C(=O)C2(NC(=O)c1cccnc1)C(F)(F)F (stereo not given)	.
C[C@H](CO)N1C[C@H](C)[C@H](CN(C)C(=O)NC2CCCC2)Oc2ncc(-c3cccc(C(F)(F)F)c3)cc2C1=O	122
C[C@H](CO)N1C[C@H](C)[C@H](CN(C)C(=O)Nc2ccc3c(c2)OCO3)Oc2ccc(NS(=O)(=O)c3ccccc3)cc2CC1=O	.
NC(=O)c1cc2c(n(-c3ccccc3)c1=O)CCCC2=O	.
C[C@H](CO)N1C[C@H](C)[C@H](CN(C)C(=O)Nc2cccc3ccccc23)Oc2ncc(-c3ccccc3)cc2C1=O	.
COc1ccccc1Nc1nc(N)nc(CSc2ncccn2)n1	.
C[C@@H]1CN([C@@H](C)CO)C(=O)c2cccc(NS(=O)(=O)c3ccc(F)cc3)c2O[C@H]1CN(C)Cc1ccc(Oc2ccccc2)cc1	.
COc1cccc(-c2cnc3c(c2)C(=O)N([C@H](C)CO)C[C@H](C)[C@H](CN(C)C(=O)NC2CCCCC2)O3)c1	.

Source: PubChem BioAssay (Broad Institute)
